“And” between values parts separate entries of the source, which are not always exact repeats. Equal values may be shown once. The source made the active and inactive calls. Unless noted, how the calls were made is not given here.

The nature of assay [1]: liver-stage malaria parasite growth inhibition, primary screen, cell-based, HepG2, luciferase luminescence, HepG2 viability (AID 624349; in the data active means parasite load remaining mostly below about 12%, no sharp cut-off; inactive means mostly above about 10%;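 further: 100% = mean of DMSO negative control wells on the same plate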). The note with it: P. berghei liver stage in HepG2, luciferase luminescence, concentration not given here; parasite load remaining: stronger effect = lower value; viability: measured here: HepG2 viability without parasites.
The subject of assay [2] is Hepatitis C virus NS3 helicase. Description: HCV NS3 helicase inhibitors, primary screen, biochemical, fluorescence polarization, LOPAC1280 library (AID 687035; in the data active means inhibition above about 37%). The settings on record: Purified HCV NS3 helicase, Cy5-dT15 ssDNA binding fluorescence polarization; stronger effect = higher value; concentration not given here.
Assay [3] is described as follows: Cy5 fluorescence quenching or enhancement artefacts, artefact control for HCV NS3 helicase inhibitor project, biochemical, LOPAC1280 (AID 687037). The settings on record: Cy5-DNA-NS3h complex fluorescence interference counterscreen. In general terms: The purpose of a counterscreen is to sort out artefacts and off-target activity.
Assay [4] is described as follows: Cy5 fluorescence interference with SSB-bound oligo, artefact control for HCV NS3 helicase inhibitor project, biochemical, NIH Clinical Collection, E. coli SSB (AID 743268).
Assay [5] deals with Hepatitis C virus NS3 helicase. Description: HCV NS3 helicase inhibitors, primary screen, biochemical, fluorescence polarization, NIH Clinical Collection (AID 743270). The note with it: NS3 helicase binding to Cy5-dT15 DNA, stronger effect = higher value, concentration not given here.
Assay [6] has as its target Single-stranded DNA-binding protein (Escherichia coli (strain K12)) (UniProt P0AGE0). Description: E. coli SSB displacement from DNA, counter-screen for HCV NS3 helicase inhibitor project, biochemical, fluorescence polarization, NIH Clinical Collection (AID 743271; in the data active means inhibition above about 28%). The note with it: stronger effect = higher value, concentration not given here.
Assay [7] can be described thus: fluorescence interference in NS3h assay format, artefact control for HCV NS3 helicase inhibitor project, biochemical, NIH Clinical Collection (AID 743272).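 Further: HCV NS3 helicase with a Cy5 labelled single stranded DNA probe.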 The note with it: fluorescence interference counterscreen, stronger effect = lower value.
For assay [8], the system named is Neuropilin-2 / VEGF-C interaction (human). Description: inhibitors of NRP2–VEGF-C binding, biochemical, microplate binding format, z-score (AID 743281). The settings on record: microplate NRP2/VEGF-C binding assay; stronger effect = lower value.
Assay [9] is described as follows: stimulators of nuclear beta-catenin in C2C12, primary screen, imaging, WNT3A-conditioned medium, mouse C2C12, NPC library (AID 1117326; in the data active means nuclear beta-catenin stimulation mostly above about 4.2%, no sharp cut-off; inactive means mostly below about 10%). The note with it: stronger effect = higher value.
Assay [10] is described as follows: stimulators of insulin release from INS-1E, primary screen, cell-based, 5 mM glucose, NPC library (AID 1117329;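 active means compound raises insulin release from rat beta cells at 5 mM glucose, no numeric limit stated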). The settings on record: rat INS-1E insulin secretion, at 10 µM, stronger effect = higher value.
Assay [11] can be described thus: growth inhibition of GSK3B-pretreated HCT116 cells – cell-based, CellTiter-Glo, 0.2 to 20 µM (AID 1117336;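 active means compounds lowering colon cancer cell viability after pretreatment blocking the GSK3B kinase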). The settings on record: HCT116 viability after GSK3B inhibitor, at 20 µM, stronger effect = higher value. For orientation: Cellular ATP, detected with luciferase, serves as a proxy for viable cell number.
Assay [12] can be described thus: inhibition of endothelial tube formation, primary screen, imaging, VEGF stimulated, CD31 staining, tube area, NPC library (AID 1117340;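 active means compound that reduces growth-factor-driven endothelial tube area in a mixed cell culture, no cutoff stated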). The note with it: VEGF-stimulated ADSC/ECFC co-culture, at 10 µM, stronger effect = higher value.
The nature of assay [13]: glucagon-like peptide 1 release enhancers, primary assay, NCI-H716 cell line, NPC library (AID 1117341;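 active means compound raises GLP1 secretion from the human gut endocrine cells, with no numeric limit stated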). The note with it: NCI-H716 cells, at 10 µM, stronger effect = higher value.
Assay [14] in a line: HCT116 colon cancer cell growth inhibition, primary screen, CellTiter-Glo luminescence, NPC library (AID 1117342;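 active means compounds that lower survival of HCT116 colon cancer cells in the luminescence readout, no numeric limit stated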). The settings on record: at 20 µM (top of the series).
Assay [15] in a line: CellTiter-Glo luminescent readout of SW480 viability loss, NPC library primary (AID 1117343;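 active means compounds that lower viability of the colon cancer cells in the luminescence readout, with no numeric limit stated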). The settings on record: CellTiter-Glo luminescence; at 20 µM (top of the series).
The nature of assay [16]: decreased DLD-1 cellular survival, CellTiter-Glo luminescent readout, NPC compound collection, primary HTS (AID 1117346;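 active means compounds that lower survival of DLD-1 colon cancer cells in the luminescence readout, no cutoff given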). The note with it: DLD-1 viability, CellTiter-Glo luminescence; at 20 µM (top of the series).

Broadly, the viability is a read-out of living cells in per cent, often relative to untreated cells. The term inhibition denotes the drop in the measured response relative to a control, in per cent. Turning to `c1cnc(N2CCN(Cc3ccc4c(c3)OCO4)CC2)nc1`, in assay [1], the parasite load remaining was 105% (inactive) and 100% (inactive) and 31.2% (inactive). The viability in assay [1] was 78.5% and 71.3% and 101%. Besides, the inhibition was -1% (inactive) in [2], -5.94% (inactive) in [5] and -0.87% (inactive) in [6]. In addition, in assay [3], the fluorescence ratio (interference) was 1 (inactive). The fluorescence ratio in assay [4] is 1.01 (inactive); in assay [7] it was 0.96 (inactive). The z-score in assay [8] is -0.0568 (inactive). For the same compound, the nuclear beta-catenin stimulation in assay [9] (at 10 µM) is 0.7% (inactive); in assay [9] (stimulation, at 2 µM), 4.1%. The insulin secretion stimulation in assay [10] is 1% (inactive). Moreover, the viability decrease in assay [11] was -13.4% (inactive). The tube area decrease in [12] was -4.5% (inactive). The GLP1 secretion stimulation in assay [13] is 10.3% (inactive). The inhibition of viability in assay [14] was 4.13% (inactive). Besides, the results for the viability decrease (inhibition) in assay [15] and in [16] were -7.2% (inactive) and -20% (inactive), respectively.
As to `C[C@@H]1C[C@H]2[C@@H]3CCC4=CC(=O)C=C[C@]4(C)[C@@]3(F)[C@@H](O)C[C@]2(C)[C@H]1C(=O)CO`, in [1], the parasite load remaining is 74.3% (inactive). Moreover, the viability in [1] was 70.8%. Further, the fluorescence ratio in assay [4] is 0.96 (inactive); in assay [7], 0.92 (inactive). The inhibition in assay [5] and in assay [6] was -1.97% (inactive) each time. The nuclear beta-catenin stimulation in assay [9] (at 10 µM) was -1.6% (inactive); in assay [9] (stimulation, at 2 µM), 0.6%. Besides, the insulin secretion stimulation in assay [10] was 7.5% (inactive). Besides, the viability decrease in assay [11] is -14.3% (inactive). For the same compound, the tube area decrease in [12] was 6.7% (inactive). For the same compound, the GLP1 secretion stimulation in assay [13] was -0.7% (inactive). In addition, the inhibition of viability in assay [14] was 9.7% (inactive). Also, the viability decrease (inhibition) was 3.5% (inactive) in assay [15] and -5% (inactive) in assay [16].
Consider `CC(C)(C(=O)c1cccnc1)c1cccnc1`, for which, in assay [1], the parasite load remaining was 42.4% (inactive) and 90.8% (inactive) and 15.1% (inactive). For the same compound, the viability in assay [1] was 102% and 94.8% and 117%. In addition, the fluorescence ratio in [4] was 1.03 (inactive); in assay [7], 0.96 (inactive). In addition, the figures for the inhibition in [5] and in assay [6] were 1.36% (inactive) and 1.05% (inactive), respectively. Further, the nuclear beta-catenin stimulation is 4.8% (inactive) in [9] (at 10 µM) and 1.3% in [9] (stimulation, at 2 µM). The insulin secretion stimulation in assay [10] is 0.7% (inactive). The viability decrease in [11] is -5.6% (inactive). Besides, the tube area decrease in assay [12] is 4.4% (inactive). The GLP1 secretion stimulation in [13] was 0.8% (inactive). For the same compound, in assay [14], the inhibition of viability is 0.97% (inactive). Besides, the figures for the viability decrease (inhibition) in assay [15] and in assay [16] were 1.2% (inactive) and -9.4% (inactive), respectively.
For `Clc1ccc2c(c1)CCc1cccnc1C2=C1CCNCC1`, the parasite load remaining in [1] is 48.1% (inactive) and 27.5% (inactive) and 15.2% (inactive). Moreover, the viability in [1] is 92% and 56.9% and 74%. The fluorescence ratio in assay [4] and in assay [7] was 1 (inactive) each time. Also, the inhibition in assay [5] is -2.84% (inactive); in assay [6], -3.54% (inactive). Further, the z-score in assay [8] was 1.87 (inactive). The nuclear beta-catenin stimulation in assay [9] (at 10 µM) is 0.3% (inactive); in [9] (stimulation, at 2 µM), -0.9%. Besides, in assay [10], the insulin secretion stimulation is 37.7% (active). The viability decrease in assay [11] was 50.4% (active). In addition, the tube area decrease in assay [12] is 9.9% (inactive). For the same compound, the GLP1 secretion stimulation in [13] was 21.1% (active). Also, in assay [14], the inhibition of viability is 55.5% (active). For the same compound, the viability decrease (inhibition) was 97.8% (active) in assay [15] and 30% (inactive) in assay [16].
